Experiments:
Test in all cases: log2 ratio of Biotin-Ahx-Ub-VS probe labelling (fragment/DMSO); higher = less target engagement (more negative = stronger competition), active = hit call of the paper (q ≤ 0.05, log2 ratio ≤ -1)
Conditions in all cases: compound concentration: 200 uM; treatment time: 3 h
USP42 = target: T1, USP42 (UniProt Q9H9J4)
T1 sequence (whole entry): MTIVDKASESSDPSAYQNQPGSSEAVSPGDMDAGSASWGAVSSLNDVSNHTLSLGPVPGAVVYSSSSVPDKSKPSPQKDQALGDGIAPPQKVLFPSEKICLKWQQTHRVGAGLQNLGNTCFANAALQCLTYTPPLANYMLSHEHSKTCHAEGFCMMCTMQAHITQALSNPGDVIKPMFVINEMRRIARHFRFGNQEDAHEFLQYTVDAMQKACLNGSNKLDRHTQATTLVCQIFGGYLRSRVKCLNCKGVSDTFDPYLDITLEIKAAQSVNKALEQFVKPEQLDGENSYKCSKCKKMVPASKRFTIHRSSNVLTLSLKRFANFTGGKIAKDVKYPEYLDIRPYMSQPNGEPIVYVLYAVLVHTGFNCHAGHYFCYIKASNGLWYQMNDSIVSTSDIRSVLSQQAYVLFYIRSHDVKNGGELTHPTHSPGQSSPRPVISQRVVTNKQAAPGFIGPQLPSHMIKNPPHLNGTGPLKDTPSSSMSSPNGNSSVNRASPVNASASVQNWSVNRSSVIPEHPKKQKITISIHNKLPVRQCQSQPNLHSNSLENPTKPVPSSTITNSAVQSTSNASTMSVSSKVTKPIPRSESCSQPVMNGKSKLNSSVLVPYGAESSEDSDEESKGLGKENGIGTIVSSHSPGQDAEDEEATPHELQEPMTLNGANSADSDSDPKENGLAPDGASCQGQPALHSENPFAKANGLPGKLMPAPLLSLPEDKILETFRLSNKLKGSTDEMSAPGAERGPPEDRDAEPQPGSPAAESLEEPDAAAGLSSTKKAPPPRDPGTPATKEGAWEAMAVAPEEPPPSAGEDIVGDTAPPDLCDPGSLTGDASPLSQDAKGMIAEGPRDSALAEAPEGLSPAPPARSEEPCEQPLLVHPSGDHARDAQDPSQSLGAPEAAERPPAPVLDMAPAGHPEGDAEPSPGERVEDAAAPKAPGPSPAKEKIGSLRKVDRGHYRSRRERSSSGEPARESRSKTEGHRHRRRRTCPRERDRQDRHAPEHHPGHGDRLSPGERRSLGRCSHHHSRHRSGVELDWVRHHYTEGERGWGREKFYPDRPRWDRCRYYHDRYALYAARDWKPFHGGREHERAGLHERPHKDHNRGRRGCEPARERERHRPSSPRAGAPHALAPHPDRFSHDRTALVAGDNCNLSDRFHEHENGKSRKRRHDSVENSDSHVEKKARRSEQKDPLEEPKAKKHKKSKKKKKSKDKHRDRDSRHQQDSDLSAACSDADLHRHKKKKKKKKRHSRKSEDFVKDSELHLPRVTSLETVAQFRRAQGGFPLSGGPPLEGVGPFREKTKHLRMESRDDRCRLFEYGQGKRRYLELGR
In short: (§1)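 HEK293T lysate (495 µg per sample, in Tris/CHAPS/IGEPAL buffer with protease inhibitors) was exposed in triplicate for 3 h to fragment at 200 µM or to vehicle, then to Biotin-Ahx-Ub-VS at 0.5 µM final for 1 h. Labelled DUBs were enriched on NeutrAvidin, digested with LysC and trypsin, and analysed by diaPASEF LC-MS/MS. Spectronaut label-free quantities were normalised to the global median, and values are average log2 ratios of fragment over vehicle from an unpaired t-test. Only proteins with ≥2 unique peptides were used.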

USP46 = USP46 (UniProt P62068)
Chain of USP46 (P62068 whole entry): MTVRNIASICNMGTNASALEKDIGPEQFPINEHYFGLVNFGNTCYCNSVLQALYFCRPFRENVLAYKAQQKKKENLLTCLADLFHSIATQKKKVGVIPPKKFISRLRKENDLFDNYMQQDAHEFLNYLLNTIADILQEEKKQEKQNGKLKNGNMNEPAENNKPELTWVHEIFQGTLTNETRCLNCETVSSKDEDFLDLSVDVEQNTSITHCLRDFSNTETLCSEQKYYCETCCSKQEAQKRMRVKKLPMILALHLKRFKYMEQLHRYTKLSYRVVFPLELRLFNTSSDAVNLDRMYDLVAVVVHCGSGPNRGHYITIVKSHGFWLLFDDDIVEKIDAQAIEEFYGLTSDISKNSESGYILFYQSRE
In short: as §1

USP47 = target: T2, USP47 (UniProt Q96K76)
T2 sequence (whole entry): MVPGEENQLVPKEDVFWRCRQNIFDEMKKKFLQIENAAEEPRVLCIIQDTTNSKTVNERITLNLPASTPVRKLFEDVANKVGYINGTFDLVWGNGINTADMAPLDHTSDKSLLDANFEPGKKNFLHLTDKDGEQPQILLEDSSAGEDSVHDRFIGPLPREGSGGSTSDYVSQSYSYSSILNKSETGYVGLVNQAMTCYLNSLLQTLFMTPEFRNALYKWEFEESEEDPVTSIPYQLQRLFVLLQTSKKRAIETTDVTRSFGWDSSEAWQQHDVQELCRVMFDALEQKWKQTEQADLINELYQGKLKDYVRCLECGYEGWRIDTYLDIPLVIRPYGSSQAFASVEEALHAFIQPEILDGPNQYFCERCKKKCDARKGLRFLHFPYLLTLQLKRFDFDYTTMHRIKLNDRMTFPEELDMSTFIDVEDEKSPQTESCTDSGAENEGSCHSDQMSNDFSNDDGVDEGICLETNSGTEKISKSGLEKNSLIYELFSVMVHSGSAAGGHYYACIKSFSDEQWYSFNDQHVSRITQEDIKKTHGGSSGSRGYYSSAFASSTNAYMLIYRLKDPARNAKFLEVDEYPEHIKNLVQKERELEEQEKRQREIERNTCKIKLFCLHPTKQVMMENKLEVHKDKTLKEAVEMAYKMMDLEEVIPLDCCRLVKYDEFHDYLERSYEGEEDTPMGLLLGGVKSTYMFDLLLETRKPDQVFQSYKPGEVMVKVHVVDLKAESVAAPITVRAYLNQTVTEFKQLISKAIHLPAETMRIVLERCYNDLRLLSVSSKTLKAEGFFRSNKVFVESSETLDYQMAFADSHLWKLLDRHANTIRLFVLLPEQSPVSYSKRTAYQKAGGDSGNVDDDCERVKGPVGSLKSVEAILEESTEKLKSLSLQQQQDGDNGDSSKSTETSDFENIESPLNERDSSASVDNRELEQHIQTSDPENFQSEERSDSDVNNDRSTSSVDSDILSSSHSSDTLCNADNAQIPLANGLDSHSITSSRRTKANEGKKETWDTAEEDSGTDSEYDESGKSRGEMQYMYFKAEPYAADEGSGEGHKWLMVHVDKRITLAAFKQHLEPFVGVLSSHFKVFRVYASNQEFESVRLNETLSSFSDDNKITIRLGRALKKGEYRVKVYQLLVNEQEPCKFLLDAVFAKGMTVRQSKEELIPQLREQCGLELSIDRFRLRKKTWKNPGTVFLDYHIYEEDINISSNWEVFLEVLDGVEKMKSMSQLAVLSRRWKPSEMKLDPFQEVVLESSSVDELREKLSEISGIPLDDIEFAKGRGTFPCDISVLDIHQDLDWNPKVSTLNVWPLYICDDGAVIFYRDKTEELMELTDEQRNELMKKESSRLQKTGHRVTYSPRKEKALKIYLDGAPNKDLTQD
In short: as §1

USP48 = target: T3, USP48 (UniProt Q86UV5)
T3 sequence (whole entry): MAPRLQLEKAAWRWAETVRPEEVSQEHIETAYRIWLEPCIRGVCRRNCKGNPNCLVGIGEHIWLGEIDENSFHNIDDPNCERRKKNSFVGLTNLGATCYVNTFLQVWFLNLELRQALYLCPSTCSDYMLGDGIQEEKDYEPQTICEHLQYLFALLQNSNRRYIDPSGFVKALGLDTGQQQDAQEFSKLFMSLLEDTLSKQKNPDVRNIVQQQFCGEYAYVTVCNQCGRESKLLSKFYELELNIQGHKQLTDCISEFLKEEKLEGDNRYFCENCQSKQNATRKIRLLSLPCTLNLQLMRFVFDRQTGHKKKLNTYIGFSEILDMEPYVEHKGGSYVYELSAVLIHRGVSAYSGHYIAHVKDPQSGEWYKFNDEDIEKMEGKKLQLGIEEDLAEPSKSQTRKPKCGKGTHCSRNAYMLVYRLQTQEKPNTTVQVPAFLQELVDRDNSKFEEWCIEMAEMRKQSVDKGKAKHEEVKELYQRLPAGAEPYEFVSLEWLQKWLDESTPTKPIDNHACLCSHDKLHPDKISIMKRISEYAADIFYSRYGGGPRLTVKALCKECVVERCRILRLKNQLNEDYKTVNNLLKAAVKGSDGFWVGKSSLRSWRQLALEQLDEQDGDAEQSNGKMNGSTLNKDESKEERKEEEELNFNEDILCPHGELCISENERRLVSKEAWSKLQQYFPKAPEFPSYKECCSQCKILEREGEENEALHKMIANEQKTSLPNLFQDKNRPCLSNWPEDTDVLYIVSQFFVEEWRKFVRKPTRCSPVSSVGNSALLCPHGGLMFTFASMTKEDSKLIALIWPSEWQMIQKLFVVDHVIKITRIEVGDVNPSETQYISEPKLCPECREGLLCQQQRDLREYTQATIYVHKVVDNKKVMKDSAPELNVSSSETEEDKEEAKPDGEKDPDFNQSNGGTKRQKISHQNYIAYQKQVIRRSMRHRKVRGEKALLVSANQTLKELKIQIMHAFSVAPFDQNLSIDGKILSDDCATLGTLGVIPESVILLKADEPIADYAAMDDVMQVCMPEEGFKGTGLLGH
In short: as §1

USP5 = target: T4, USP5 (UniProt P45974)
T4 sequence (whole entry): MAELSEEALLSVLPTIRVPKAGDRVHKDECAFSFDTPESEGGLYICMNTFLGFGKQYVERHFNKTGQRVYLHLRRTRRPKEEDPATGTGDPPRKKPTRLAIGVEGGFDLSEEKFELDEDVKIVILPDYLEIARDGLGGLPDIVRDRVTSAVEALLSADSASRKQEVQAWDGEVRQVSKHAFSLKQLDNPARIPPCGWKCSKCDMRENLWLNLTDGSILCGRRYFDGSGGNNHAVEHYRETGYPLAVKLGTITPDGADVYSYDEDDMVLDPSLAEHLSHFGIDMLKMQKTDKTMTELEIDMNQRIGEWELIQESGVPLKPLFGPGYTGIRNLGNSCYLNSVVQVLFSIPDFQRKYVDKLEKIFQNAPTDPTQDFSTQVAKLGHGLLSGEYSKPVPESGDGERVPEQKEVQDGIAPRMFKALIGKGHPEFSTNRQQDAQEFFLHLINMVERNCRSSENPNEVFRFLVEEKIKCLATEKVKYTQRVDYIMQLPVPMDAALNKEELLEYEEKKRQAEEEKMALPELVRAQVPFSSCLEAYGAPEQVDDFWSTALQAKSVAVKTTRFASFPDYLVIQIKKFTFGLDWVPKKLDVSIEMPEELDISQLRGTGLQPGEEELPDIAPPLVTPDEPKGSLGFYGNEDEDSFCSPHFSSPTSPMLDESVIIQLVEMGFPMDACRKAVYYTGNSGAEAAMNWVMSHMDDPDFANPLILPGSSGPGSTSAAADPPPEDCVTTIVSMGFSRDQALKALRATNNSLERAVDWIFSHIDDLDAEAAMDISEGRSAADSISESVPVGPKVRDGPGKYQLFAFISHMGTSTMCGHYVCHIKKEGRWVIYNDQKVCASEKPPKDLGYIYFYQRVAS
In short: as §1

USP54 = USP54 (UniProt Q70EL1)
Chain of USP54 (Q70EL1 whole entry): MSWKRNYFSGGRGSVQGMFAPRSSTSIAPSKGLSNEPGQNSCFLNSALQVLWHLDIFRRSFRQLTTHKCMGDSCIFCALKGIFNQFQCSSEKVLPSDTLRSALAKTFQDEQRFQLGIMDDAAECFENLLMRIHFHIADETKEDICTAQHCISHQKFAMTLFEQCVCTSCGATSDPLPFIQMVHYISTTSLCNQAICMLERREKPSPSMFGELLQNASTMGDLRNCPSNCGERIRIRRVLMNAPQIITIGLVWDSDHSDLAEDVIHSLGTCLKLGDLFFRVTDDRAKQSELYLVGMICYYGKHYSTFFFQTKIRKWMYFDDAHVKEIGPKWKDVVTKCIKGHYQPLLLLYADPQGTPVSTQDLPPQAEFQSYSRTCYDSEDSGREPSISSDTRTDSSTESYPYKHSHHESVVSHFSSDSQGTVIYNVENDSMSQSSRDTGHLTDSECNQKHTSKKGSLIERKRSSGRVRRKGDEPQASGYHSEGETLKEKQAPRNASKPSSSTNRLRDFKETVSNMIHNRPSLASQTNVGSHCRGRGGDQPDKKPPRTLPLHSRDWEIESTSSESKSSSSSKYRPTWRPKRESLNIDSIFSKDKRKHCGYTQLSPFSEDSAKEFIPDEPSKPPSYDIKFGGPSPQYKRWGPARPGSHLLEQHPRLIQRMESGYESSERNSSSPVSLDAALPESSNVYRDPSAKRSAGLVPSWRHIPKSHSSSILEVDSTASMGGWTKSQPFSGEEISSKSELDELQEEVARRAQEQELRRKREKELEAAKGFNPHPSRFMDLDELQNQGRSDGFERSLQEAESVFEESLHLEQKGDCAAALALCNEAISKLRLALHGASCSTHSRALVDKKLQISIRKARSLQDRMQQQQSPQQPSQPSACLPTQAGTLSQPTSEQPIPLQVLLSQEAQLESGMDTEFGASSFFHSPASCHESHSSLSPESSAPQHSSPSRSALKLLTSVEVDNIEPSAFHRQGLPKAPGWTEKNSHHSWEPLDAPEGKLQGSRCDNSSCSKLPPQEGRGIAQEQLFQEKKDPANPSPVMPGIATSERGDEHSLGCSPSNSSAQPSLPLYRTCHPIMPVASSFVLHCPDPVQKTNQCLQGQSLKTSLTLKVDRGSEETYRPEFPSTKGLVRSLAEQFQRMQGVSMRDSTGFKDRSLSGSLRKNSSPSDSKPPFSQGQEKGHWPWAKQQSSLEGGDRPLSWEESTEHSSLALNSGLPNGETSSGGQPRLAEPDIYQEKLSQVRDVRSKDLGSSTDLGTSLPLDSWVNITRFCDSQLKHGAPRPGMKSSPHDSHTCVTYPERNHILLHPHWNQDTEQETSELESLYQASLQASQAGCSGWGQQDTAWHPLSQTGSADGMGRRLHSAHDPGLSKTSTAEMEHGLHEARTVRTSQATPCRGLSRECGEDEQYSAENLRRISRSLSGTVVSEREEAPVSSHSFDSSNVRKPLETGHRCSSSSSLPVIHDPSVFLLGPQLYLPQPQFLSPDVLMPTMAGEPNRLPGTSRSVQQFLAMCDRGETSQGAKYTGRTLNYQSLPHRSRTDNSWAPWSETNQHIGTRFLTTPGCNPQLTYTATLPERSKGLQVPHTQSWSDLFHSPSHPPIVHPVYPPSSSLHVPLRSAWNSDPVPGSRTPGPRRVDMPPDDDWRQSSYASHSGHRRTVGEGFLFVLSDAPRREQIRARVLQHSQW
In short: as §1

USP7 = USP7 (UniProt Q93009)
Chain of USP7 (Q93009 whole entry, looked up): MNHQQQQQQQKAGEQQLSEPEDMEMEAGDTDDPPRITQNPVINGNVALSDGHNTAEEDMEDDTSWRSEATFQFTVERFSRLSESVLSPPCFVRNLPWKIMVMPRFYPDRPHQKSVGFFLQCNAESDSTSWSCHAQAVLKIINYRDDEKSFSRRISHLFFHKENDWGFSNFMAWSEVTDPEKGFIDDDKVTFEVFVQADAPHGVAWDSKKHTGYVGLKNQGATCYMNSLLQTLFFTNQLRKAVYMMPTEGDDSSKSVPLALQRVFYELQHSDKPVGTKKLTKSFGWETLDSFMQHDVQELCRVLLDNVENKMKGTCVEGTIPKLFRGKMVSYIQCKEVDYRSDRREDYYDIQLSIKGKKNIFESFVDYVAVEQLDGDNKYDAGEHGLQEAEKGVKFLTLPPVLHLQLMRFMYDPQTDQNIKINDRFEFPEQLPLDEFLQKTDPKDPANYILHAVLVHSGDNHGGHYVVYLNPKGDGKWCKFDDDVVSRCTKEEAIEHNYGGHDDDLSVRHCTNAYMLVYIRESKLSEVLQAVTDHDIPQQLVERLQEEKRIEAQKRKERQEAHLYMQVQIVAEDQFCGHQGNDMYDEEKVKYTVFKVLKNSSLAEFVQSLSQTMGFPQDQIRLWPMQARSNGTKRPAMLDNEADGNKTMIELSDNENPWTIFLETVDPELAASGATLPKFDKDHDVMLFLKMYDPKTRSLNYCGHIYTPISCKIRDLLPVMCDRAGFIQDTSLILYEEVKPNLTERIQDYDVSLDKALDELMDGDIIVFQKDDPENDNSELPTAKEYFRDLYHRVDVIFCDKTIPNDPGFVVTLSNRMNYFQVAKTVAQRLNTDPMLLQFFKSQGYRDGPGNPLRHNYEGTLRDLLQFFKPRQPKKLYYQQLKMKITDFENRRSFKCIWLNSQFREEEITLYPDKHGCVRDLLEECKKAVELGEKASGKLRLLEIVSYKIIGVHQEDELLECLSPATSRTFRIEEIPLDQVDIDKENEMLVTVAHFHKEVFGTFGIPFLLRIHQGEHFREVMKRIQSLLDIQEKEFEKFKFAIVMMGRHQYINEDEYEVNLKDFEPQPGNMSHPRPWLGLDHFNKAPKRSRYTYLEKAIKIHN
In short: as §1

USP8 = target: T5, USP8 (UniProt P40818)
T5 sequence (whole entry): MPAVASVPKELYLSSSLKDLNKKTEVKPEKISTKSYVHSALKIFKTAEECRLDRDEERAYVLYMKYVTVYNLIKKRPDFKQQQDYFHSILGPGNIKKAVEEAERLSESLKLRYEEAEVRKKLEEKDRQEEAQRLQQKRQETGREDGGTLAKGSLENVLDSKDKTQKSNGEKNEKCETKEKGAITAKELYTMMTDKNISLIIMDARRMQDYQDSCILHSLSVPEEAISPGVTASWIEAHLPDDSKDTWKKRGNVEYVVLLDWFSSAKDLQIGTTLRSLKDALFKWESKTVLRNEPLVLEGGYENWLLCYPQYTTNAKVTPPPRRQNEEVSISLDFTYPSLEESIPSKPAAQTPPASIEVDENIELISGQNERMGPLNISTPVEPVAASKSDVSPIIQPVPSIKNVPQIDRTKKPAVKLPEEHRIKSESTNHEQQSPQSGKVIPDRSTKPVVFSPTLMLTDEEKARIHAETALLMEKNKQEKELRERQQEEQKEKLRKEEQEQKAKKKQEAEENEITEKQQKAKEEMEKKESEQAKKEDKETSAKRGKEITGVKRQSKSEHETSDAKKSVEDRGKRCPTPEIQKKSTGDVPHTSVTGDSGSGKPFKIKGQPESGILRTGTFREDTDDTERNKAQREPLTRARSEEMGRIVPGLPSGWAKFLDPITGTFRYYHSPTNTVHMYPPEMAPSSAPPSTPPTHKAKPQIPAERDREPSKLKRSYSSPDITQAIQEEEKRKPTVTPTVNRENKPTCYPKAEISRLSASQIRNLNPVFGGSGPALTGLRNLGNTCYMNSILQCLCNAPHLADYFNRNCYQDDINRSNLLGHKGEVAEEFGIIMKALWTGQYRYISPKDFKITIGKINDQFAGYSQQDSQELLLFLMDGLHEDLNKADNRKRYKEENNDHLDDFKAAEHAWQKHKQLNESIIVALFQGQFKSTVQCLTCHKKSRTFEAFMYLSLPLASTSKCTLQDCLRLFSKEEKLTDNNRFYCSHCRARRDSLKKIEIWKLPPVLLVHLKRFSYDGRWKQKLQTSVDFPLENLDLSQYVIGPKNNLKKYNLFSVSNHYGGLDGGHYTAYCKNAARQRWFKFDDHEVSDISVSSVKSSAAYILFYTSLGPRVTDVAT
In short: as §1

Measured: log2 ratio of Biotin-Ahx-Ub-VS probe labelling

N#Cc1ccc(Cl)cc1NC(=O)CCl
inactive: USP42 -0.385 | USP46 0.0423 | USP47 -0.413 | USP48 -0.305 | USP5 -0.153 | USP54 -0.514 | USP7 -0.47 | USP8 -0.0467
